Screening data as filed in PubChem.
Sampled rows, rich in hits. Any-hit rate of the full collection: about 22%.
Pf growth 96h = inhibits malaria parasite growth, 96 h. P. falciparum luciferase reporter growth, 96 h. Potency, µM (top dose mostly 28.7 µM), for the others: at the top dose activity change, negative = inhibition, hits mostly inhibitors. 320,000 compounds, 6.9% hits. AID 504834; note: potency is the fitted concentration of half-maximal effect; % is set by controls: 0 for no effect and ±100 for the full control effect
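Two-generation exposure (96 h) targets delayed-death phenotype. Reporter parasites carrying integrated firefly luciferase, in red cells at 2% hematocrit and 0.05% parasitemia final, kept at 37 C, 5% CO2; luminescence loss indicates inhibition.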
Cycloheximide cs = counter-screen hit for Shiga toxin inhibitors, cycloheximide | cell reporter, cycloheximide protein synthesis inhibition counterscreen | AID 2314 | max response, % | 300,000 compounds, 12% hits; in the data active = max response mostly above about 13%, no sharp cut-off; inactive = mostly below about 14%; note: read at 38.3 µM for the half of the compounds with a filed dose; 0% is about no effect
Pf growth 48h = P. falciparum growth inhibition at 48 hours (one generation) | AID 504832 | 310,000 compounds, 5.9% hits | Potency, µM (highest dose often 28.7 µM), for the others: at the highest dose activity change, negative = inhibition, actives largely listed as inhibitors | P. falciparum luciferase growth in erythrocytes, 48 h; note: potency is the fitted concentration of half-maximal effect; % is set by controls: 0 for no effect and ±100 for the full control effect
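Luciferase-expressing parasites in RBCs, 2% Hct / 0.1% parasitemia final; RPMI 1640 + 0.5% Albumax; 37 C, 5% CO2, one generation; luminescence read-out, lower signal = inhibition.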
LmPK inhibitor = LmPK (Leishmania mexicana) enzyme inhibition; Q27686; purified LmPK, Kinase-Glo ATP luminescence, 1 h; Potency, µM (highest dose often 57.5 µM), for inactives: top-dose activity change, negative = inhibition, most hits filed as inhibitors; 290,000 compounds, 0.37% hits; AID 1721; note: potency is the fitted concentration of half-maximal effect; % is set by controls: 0 for no effect and ±100 for the full control effect
Target sequence (Q27686 whole entry, looked up): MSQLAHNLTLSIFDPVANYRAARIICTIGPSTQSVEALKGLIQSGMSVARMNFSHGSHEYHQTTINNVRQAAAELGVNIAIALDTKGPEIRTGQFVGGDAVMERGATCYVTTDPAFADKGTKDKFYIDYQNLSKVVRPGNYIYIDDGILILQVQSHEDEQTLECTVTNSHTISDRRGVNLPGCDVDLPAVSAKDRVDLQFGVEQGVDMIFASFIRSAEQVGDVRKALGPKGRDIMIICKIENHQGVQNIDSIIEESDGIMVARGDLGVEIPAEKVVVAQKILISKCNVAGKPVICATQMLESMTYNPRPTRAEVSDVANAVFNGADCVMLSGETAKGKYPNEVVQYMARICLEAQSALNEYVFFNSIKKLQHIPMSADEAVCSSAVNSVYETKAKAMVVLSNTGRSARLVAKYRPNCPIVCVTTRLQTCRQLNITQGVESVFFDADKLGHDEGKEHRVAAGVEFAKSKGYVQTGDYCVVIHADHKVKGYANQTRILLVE
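Purified LmPK (0.1 nM) with 0.5 mM PEP and 0.1 mM ADP in imidazole buffer pH 7.2 with MgCl2/KCl, 1 h at room temperature. ATP formed was read by luciferase luminescence and normalized to no-enzyme and uninhibited controls.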
Shiga inhibitor = Shiga toxin inhibition; inhibition, % at 38.7 µM; Vero cells, Shiga toxin protein synthesis inhibition reporter; 290,000 compounds, 9.2% hits; in the data active = inhibition mostly above about 28%, no sharp cut-off; inactive = mostly below about 43%; note: 0% is about no effect
* marks the source's active call; other numbers are inactive results; ? = inconclusive; nt = no result given; + = active, no number; [ ] = remark or other dose. Unless noted, calls come from the whole dose curve; as a rule, active = well fitted inhibition curve with a large enough effect; inconclusive = small, poorly fitted or top-dose-only effect, or another doubt; inactive = no such curve, though single readings can be large or run the other way.

SMILES	Pf growth 96h	Cycloheximide cs	Pf growth 48h	LmPK inhibitor	Shiga inhibitor
C=CCn1cc(C(=O)N2CCN(C)CC2)c(=O)c2cc(S(=O)(=O)N(CC)CC)ccc21	35%	-6	22%	1%	2
CC(C)C(c1nnnn1Cc1ccc(F)cc1)N1CCN(C(=O)c2ccco2)CC1 (centres undefined)	13µM*	-3	?	1%	-13
CCOc1ccc(CCNC(=O)CCS(=O)(=O)c2ccc(C)cc2)cc1OCC	-17%	-1	11%[0.00184 µM]	0%	12
Cc1cccc(NC(=S)N/N=C/c2cccc(O)c2)c1C	4%	19*	1%	3%	23
COc1ccc(-c2nc(C#N)c(N3CCCCC3)o2)cc1	21%	2	19%	0%	-2
CNc1nc(N)c([N+](=O)[O-])c(N2CCCCCC2)n1	17%	-5	29%	7%	-3
CC(C)(C)c1nn2cnnc2n(/N=C/c2ccc(O)cc2)c1=O	?	-8	1%	-3%	-9
CC(C)Oc1cccc(-c2cc(C(=O)NN3CCOCC3)c3ccccc3n2)c1	?	12*	34%	2%	18
Cc1c(NC(=O)C(C)C)cccc1-c1nc2ncccc2o1	9.3µM*	9	5%	0%	25
COc1ccc(OCCCC(=O)Nc2cccc(C(C)=O)c2)cc1	-1%	-2	2%	-5%	-4
CCN(c1cccc(C)c1)S(=O)(=O)c1ccc(-n2cccn2)cc1	0%	-3	0%	-11%	7
COc1ccc(-c2csc(NC(=O)C3CC(=O)N(c4ccc5c(c4)OCCO5)C3)n2)cc1 (centres undefined)	12µM*	24*	?	5%	14
COc1ccc(Cc2nc3ccc(C(=O)N4CCOCC4)cc3o2)cc1	?	68*	3%	-4%	+
Cc1cccc(C)c1Nc1nnc(SCC(=O)c2ccc(Br)s2)s1	?	-2	-8%	-5%	-8
C[n+]1ccccc1COc1ccc(C(C)(C)C)cc1	0.37µM*	-3	?	-7%	-10
COC(=O)c1c(NC(=O)CCS(=O)(=O)c2ccccc2)sc2c1CCN(C)C2	?	0	13µM*	7%	-8
N#Cc1cnc(Nc2ccc(F)cc2)nc1N	-24%	24*	10%	-4%	33
Cn1c(NC(=O)/C=C/c2ccccc2)cc(=O)n(C)c1=O	11%	34*	94%	5%	31
O=c1nccc(N/N=C/c2ccccc2)[nH]1	66%	37*	nt	-4%	37*
Cc1ccc(-c2ccc(=O)n(Cc3c(F)cccc3Cl)n2)cc1	5%	20*	13µM*	6%	10
N#Cc1cc2c([nH]c1=S)CCCC2	4%	33*	3%	14%	50*
COc1ccc(S(=O)(=O)NCCC(=O)Nc2ccc(C)cc2)cc1	21%	2	3%	5%	-13
CCOC(=O)C1=C(O)/C(=C\c2cccc(OC)c2)N=C1C	?	-3	?	-4%	23
CC(=O)c1cccc(N(C(=O)CNC(=O)c2ccco2)C(C(=O)NCc2ccco2)c2ccccc2)c1 (centres undefined)	?	-2	-1%	3%	2
COc1ccc(Cc2nnc(NC(=O)C(C)(C)C)s2)cc1	18%	10	-1%	1%	21
SMILES	Pf growth 96h	Cycloheximide cs	Pf growth 48h	LmPK inhibitor	Shiga inhibitor
C[C@H]1Cc2c(COc3ccccc3)nc3c(c2CO1)CN(C(=O)C1CC1)CC3	nt	nt	nt	-13%[11.5 µM]	nt
Cc1ccccc1C(=O)Nc1cccc(C(=O)Nc2ccccc2C(=O)O)c1	-26%	-2	4%	-5%	-3
Cc1ccc2[nH]c3c(N4CCN(Cc5ccccc5)CC4)ncnc3c2c1	nt	9	1.7µM*	7%	20
Cc1cccc(CS(=O)(=O)c2ncc(Cl)c(C(=O)NCc3ccccc3)n2)c1	0%	24*	32%	-9%	38*
O=C(NC1CCCC1)C(c1ccc(F)cc1)N(C(=O)c1csnn1)C1CC1 (centres undefined)	-2%	-2	12%	-7%	-1
CCn1cc(C(=O)NC(=S)Nc2ccccc2Br)cn1	44%	23*	88%	-1%	41*
Cc1ccc(NC(=O)CSc2nc(NS(=O)(=O)c3ccccc3)cc(=O)[nH]2)cc1	3.7µM*	-4	nt	-2%	-17
CN1C(=O)/C(=C/c2cc(C(C)(C)C)c(O)c(C(C)(C)C)c2)NC1=S	?	25	?	5%	-5
COc1ccc(C(=O)CCC(=O)Nc2cccnc2)cc1OC	4%	-2	6%	-2%	11
Cn1cc(C(=O)c2ccccc2)cc1-c1nc2ccccc2n1C	?	13*	-29%	5%	31
CC1=NN(c2ccccc2)C(=O)C1C(=O)c1ccccc1 (centres undefined)	42%	7	20%	3%	10
Cc1cc(C)c(C(=O)CC(=O)c2ccccc2Cl)c(O)c1	?	22*	24%[0.00184 µM]	7%	22
COc1cccc(CNC(=O)CCC2CCCN(C(=O)c3ccc(OC)c(F)c3)C2)c1 (centres undefined)	23%	9	-17%	0%	17
Cc1nc(-c2ccccn2)sc1C(=O)Nc1ccc(F)cc1F	?	31*	5%	5%	59*
Cc1cccnc1NC(=O)CN1C(=O)c2ccccc2S1(=O)=O	27%	nt	-17%	nt	nt
C=CCN(Cc1cccc(OC)c1OC)C(=O)Oc1ccccc1	-21%	nt	-17%	nt	nt
COC(=O)c1cccc(NC(=O)c2cccnc2C(=O)O)c1C	19%	29*	18%	-2%	59*
COc1cc2c(cc1OC)CN(c1ccc(C(F)(F)F)cn1)CC2	38%	21*	19%	5%	53*
COc1ccccc1/C=C/C(=O)Nc1ccc2c(c1)OCCO2	13µM*	56*	327%	-5%	99*
Cc1cc(SCC(=O)N(C)C2CCS(=O)(=O)C2)nc2c(C)cccc12 (centres undefined)	18%	-1	-4%	1%	-5
O=C(COC(=O)c1ccccc1-n1cnnn1)c1ccc(Br)cc1	31%	nt	58%	nt	nt
CCC1Oc2ccc(C)cc2N(CC(=O)NCCCN2CCOCC2)C1=O (centres undefined)	?	-3	9%	-8%	13
C/C(=N\NC(=O)c1c(Cl)cnn1C)c1ccc(NC(=O)c2ccc(Br)o2)cc1	?	40*	-9%	-4%	57*
Cc1cc(C(=O)NNC(=O)c2ccc(Cl)cc2)c2ccccc2n1	24%	nt	12%	nt	nt
CCOc1cccc(-c2nc3cc(C)ccc3o2)c1	?	31*	231%	?	63
Cc1cc(C)c(C#N)c(N2CCN(Cc3ccccc3)CC2)n1	nt	6	0%	-1%	-12
N#CCc1ccc(C(=O)c2ccccc2)s1	10%	18*	9%	2%	44
CCc1ccc(OCC(=O)Nc2ccncc2)cc1	?	14	37%	0%	nt
OC(c1ccc(Cl)cc1)c1nccc2ccccc12 (centres undefined)	?	9	18%	-1%	nt
